# From the supplement of paper PMC10849652
# The full data set covers some 7,900 targets. This sample favours those with a hit. About 0.6% of all pairs of compound and target were hits. Values without a mark were called inactive.
# Legend:
# Experiment in all cases: log2 fold change, soluble protein after heating vs DMSO (PISA); higher = thermal stabilisation; K562 cells, 10 uM, 30 min; active = over 0.2 and 3.5 SD of the protein, either way, in both replicates (recomputed)
# erlotinib = compound: C#Cc1cccc(Nc2ncnc3cc(OCCOC)c(OCCOC)cc23)c1 [erlotinib]
# How it was run: (§1)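 K562 cells at 2×10^6 cells/mL were treated for 30 min with 10 μM compound, and aliquots were heated for 3 min over 48°C-58°C before pooling. Extraction used PBS with 0.5% NP-40 at 4°C, and soluble protein was the supernatant after 21,000xg for 90 min, measured by TMTpro 16plex LC-MS/MS with channel sums equalised. Thermal stability values, relative to control samples and from duplicates, are log2 fold changes.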
# [1] = compound: C/C(=N\NC(=O)C1=CC(=CC=C1)S(=O)(=O)N2CCOCC2)/C3=C(C=CC(=C3)Cl)O
# How it was run: as §1
# [2] = compound: C1=CC(=C(C=C1Cl)C2=NC3=NC=CN=C3C(=N2)NC4=CC=NC=C4)F
# How it was run: as §1
# [3] = compound: C1=CC(=CC=C1C2=NC3=C(N2)C=C(C=C3)C(=O)N)OC4=CC=C(C=C4)Cl
# How it was run: as §1
# [4] = compound: C1=CC2=C(C=CC(=C2)/C=C\3/C(=O)NC(=NCC4=CC=CS4)S3)N=C1
# How it was run: as §1
# [5] = compound: C1=CC2=NC=CN=C2C=C1/C=C/3\C(=O)NC(=O)S3
# How it was run: as §1
# [6] = compound: C1=CC=C(C=C1)C2=NC(=C(N2)C3=CC=NC=C3)C4=CC(=C(C=C4)Cl)O
# How it was run: as §1
# [7] = compound: C1CCN(C1)C(=O)NC2=CC=CC(=C2)NC3=NC=C(C(=N3)NCCC4=CN=CN4)Br
# How it was run: as §1
# [8] = compound: C1CN(CCC1(CC2=CC=C(C=C2)Cl)N)C3=NC=NC4=C3C=CN4
# How it was run: as §1
# IRAK-1-4 Inhibitor I = compound: C1COCCN1CCN2C3=CC=CC=C3N=C2NC(=O)C4=CC(=CC=C4)[N+](=O)[O-] [IRAK-1-4 Inhibitor I]
# How it was run: as §1
# ibrutinib = compound: C=CC(=O)N1CCC[C@@H](n2nc(-c3ccc(Oc4ccccc4)cc3)c3c(N)ncnc32)C1 [ibrutinib]
# How it was run: as §1
# [9] = compound: CC(=O)c1cnc2ccc(-c3cc(Cl)c(O)c(Cl)c3)nc2c1N[C@H]1CC[C@H](CN(C)C)CC1
# How it was run: as §1
# ralimetinib = compound: CC(C)(C)Cn1c(N)nc2ccc(-c3[nH]c(C(C)(C)C)nc3-c3ccc(F)cc3)nc21 [ralimetinib]
# How it was run: as §1
# [10] = compound: CC(C)(O)CC(=O)NCCn1ccc2ncnc(Nc3ccc(Oc4cccc(C(F)(F)F)c4)c(Cl)c3)c21
# How it was run: as §1
# [11] = compound: CC(C)C1=C2N=C(C=C(N2N=C1)NCC3=CC=CC=C3)NCCCCCCN
# How it was run: as §1
# [12] = compound: CC(C)C[C@@H](C=O)NC(=O)[C@H](CC(C)C)NC(=O)[C@H](CC(C)C)NC(=O)OCc1ccccc1
# How it was run: as §1
# pinometostat = compound: CC(C)N(C[C@H]1O[C@@H](n2cnc3c(N)ncnc32)[C@H](O)[C@@H]1O)[C@H]1C[C@@H](CCc2nc3cc(C(C)(C)C)ccc3[nH]2)C1 [pinometostat]
# How it was run: as §1
# [13] = compound: CC1=C(C(CC(=O)N1)C2=CC=C(C=C2)C(F)(F)F)C(=O)NC3=C(C=C4C(=C3)C=NN4)F
# How it was run: as §1
# [14] = compound: CC1=C(C2=C(C=C1)C(=O)C3=CC=CC=C3N2CCCN)C
# How it was run: as §1
# [15] = compound: C1=CC=C2C(=C1)C3=NNC4=CC=CC(=C43)C2=O
# How it was run: as §1
# Sequence of UniProt P32019 (P32019 whole entry, looked up): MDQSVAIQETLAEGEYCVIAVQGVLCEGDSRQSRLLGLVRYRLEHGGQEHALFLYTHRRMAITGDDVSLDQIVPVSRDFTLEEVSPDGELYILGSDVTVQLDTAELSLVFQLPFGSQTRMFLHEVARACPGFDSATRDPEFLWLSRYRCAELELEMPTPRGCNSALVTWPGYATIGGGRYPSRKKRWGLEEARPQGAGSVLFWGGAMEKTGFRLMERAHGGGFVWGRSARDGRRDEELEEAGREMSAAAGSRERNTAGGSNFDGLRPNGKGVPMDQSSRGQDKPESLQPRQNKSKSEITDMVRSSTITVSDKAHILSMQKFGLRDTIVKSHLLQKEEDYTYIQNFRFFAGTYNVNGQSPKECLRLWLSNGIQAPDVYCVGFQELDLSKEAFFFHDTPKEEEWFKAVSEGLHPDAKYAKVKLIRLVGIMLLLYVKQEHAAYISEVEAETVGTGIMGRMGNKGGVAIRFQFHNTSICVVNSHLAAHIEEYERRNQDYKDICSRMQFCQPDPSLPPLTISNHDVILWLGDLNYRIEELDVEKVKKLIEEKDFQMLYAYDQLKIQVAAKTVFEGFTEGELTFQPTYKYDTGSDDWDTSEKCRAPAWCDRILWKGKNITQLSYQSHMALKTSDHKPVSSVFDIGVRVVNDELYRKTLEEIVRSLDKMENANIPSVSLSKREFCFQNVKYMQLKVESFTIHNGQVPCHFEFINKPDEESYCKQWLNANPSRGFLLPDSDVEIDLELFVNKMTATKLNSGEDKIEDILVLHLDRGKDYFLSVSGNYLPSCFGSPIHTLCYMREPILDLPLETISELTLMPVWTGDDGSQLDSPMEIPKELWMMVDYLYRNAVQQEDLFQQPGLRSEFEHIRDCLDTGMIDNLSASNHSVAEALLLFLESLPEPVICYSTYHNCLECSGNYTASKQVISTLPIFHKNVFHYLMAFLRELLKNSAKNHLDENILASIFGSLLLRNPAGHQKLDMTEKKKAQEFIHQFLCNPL
# Sequence of UniProt O95819 (O95819 whole entry, looked up): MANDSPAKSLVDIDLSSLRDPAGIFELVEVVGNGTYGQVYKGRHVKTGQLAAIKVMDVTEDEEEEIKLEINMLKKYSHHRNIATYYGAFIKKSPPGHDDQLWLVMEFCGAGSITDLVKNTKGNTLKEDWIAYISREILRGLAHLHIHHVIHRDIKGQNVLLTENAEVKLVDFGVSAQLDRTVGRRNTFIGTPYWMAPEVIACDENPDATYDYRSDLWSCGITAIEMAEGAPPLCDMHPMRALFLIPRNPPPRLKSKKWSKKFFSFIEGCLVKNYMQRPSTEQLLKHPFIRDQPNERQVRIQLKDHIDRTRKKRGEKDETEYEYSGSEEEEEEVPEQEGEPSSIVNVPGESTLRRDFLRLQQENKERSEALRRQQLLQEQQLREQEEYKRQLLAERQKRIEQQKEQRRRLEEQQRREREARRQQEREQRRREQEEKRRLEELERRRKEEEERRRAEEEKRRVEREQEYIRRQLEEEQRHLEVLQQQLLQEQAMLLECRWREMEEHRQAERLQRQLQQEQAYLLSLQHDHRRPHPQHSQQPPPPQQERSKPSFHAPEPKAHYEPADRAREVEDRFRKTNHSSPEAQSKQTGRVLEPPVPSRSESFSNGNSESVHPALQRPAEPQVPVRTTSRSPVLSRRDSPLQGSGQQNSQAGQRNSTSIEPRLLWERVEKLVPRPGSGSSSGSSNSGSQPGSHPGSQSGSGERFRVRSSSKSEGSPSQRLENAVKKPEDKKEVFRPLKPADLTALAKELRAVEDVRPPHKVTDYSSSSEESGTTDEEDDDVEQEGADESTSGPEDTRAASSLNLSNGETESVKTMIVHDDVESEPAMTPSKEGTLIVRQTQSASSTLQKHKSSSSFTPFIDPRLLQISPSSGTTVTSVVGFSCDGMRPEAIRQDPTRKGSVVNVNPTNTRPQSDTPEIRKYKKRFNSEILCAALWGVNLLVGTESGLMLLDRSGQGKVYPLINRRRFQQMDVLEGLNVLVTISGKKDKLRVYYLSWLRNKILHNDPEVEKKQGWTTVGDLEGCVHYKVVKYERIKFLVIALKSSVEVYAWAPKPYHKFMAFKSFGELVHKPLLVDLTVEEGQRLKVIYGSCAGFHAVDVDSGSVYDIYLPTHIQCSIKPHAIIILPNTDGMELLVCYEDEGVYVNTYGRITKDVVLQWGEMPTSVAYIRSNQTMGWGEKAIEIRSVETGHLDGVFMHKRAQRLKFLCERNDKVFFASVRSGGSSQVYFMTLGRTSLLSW
# Sequence of UniProt Q9BQD3 (Q9BQD3 whole entry, looked up): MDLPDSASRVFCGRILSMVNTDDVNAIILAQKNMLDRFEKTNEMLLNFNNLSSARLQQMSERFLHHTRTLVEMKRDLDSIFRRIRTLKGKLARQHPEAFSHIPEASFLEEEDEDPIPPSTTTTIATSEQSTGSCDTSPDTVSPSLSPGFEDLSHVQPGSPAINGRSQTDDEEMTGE
# Sequence of UniProt Q08334 (Q08334 whole entry, looked up): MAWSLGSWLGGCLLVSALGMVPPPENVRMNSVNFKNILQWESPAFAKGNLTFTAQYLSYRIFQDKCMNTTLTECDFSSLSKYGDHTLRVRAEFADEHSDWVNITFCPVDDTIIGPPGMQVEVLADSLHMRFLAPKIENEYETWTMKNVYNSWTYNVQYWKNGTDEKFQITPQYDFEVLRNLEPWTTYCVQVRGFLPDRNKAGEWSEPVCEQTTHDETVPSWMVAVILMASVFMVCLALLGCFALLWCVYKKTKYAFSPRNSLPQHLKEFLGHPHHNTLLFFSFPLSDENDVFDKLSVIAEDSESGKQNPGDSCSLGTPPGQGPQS
# Sequence of UniProt P51884 (P51884 whole entry, looked up): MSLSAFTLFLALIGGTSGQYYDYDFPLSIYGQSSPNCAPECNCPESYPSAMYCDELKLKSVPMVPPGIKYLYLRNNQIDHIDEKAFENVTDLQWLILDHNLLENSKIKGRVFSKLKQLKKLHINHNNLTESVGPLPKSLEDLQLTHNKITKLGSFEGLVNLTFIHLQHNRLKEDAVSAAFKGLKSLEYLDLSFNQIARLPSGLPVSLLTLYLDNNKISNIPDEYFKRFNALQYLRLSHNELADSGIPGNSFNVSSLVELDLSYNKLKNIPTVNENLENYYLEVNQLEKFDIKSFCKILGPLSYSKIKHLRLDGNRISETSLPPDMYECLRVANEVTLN
# Sequence of UniProt Q9Y4K4 (Q9Y4K4 whole entry, looked up): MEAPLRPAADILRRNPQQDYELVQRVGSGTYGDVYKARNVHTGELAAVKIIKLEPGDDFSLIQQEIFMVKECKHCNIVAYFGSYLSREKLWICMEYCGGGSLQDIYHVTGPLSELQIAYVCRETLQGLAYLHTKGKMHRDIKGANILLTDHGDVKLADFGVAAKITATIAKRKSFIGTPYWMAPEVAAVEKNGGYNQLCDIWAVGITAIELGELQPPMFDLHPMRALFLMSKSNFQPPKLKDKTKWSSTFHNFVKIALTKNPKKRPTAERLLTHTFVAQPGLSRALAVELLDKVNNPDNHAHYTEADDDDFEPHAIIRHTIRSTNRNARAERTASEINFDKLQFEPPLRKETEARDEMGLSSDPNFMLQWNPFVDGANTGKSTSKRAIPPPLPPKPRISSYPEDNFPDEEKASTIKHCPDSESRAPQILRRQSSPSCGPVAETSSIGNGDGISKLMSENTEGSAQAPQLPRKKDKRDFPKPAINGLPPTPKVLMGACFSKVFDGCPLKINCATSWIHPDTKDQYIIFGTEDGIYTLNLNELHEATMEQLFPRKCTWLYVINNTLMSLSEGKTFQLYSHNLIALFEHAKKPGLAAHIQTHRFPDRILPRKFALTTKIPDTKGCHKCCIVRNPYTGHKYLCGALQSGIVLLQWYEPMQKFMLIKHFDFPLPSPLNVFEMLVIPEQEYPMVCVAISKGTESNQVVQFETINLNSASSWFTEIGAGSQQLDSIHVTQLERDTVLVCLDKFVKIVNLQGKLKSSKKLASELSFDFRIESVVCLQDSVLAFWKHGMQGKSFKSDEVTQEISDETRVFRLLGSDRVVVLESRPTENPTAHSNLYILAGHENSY
# Sequence of UniProt Q9NQX7 (Q9NQX7 whole entry, looked up): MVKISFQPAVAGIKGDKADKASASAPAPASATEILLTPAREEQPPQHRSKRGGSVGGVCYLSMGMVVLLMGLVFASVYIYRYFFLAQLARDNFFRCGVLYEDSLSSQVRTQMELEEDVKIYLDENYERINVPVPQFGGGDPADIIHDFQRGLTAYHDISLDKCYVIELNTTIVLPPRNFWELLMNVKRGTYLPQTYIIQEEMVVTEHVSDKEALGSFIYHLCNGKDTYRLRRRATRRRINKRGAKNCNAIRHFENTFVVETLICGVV
# Sequence of UniProt Q92551 (Q92551 whole entry, looked up): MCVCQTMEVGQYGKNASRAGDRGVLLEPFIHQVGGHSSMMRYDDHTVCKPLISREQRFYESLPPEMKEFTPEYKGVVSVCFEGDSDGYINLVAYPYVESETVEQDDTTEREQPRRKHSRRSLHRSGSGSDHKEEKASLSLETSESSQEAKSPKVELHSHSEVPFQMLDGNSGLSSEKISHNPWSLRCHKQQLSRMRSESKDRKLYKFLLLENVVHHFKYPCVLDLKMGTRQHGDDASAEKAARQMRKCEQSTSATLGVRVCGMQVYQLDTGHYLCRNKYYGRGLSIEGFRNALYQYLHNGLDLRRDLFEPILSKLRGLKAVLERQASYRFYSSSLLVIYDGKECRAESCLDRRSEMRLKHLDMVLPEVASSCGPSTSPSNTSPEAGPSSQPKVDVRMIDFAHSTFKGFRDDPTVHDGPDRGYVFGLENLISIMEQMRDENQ
# Sequence of UniProt Q96G25 (Q96G25 whole entry, looked up): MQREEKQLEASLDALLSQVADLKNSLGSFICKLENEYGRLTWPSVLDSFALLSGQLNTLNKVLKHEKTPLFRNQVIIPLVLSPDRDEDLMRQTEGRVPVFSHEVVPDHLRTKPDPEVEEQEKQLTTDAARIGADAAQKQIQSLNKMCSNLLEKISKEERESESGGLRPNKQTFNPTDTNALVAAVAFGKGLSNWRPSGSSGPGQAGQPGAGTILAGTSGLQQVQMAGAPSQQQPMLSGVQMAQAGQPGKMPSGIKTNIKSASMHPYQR
Target,log2 fold change (erlotinib),log2 fold change [1],log2 fold change [2],log2 fold change [3],log2 fold change [4],log2 fold change [5],log2 fold change [6],log2 fold change [7],log2 fold change [8],log2 fold change (IRAK-1-4 Inhibitor I),log2 fold change (ibrutinib),log2 fold change [9],log2 fold change (ralimetinib),log2 fold change [10],log2 fold change [11],log2 fold change [12],log2 fold change (pinometostat),log2 fold change [13],log2 fold change [14],log2 fold change [15]
MAP4K5 (UniProt Q9Y4K4),-0.001,0.057,0.05,0.051,0.143,-0.025,-0.039,-0.083,0.152,-0.02,0.067,-0.289 (active),-0.045,-0.057,-0.034,0.034,-0.014,-0.046,-0.02,
MED8 isoform 2 (UniProt Q96G25),0.017,-0.19,-0.056,0.035,-0.031,0.152,-0.153,,,-0.051,0.038,-0.216,-0.013,-0.081,0.05,0.06,-0.043,0.016,,-0.196
LNPEP (UniProt Q9UIQ6),-0.005,-0.002,0.046,0.016,0.019,0.034,0.067,-0.01,0.042,0.015,0.021,-0.021,0.005,-0.02,0.014,0,-0.018,0.001,0.016,-0.008
KLHL18 (UniProt O94889),-0.011,0,0.12,0.022,0.031,-0.02,-0.042,-0.042,-0.026,,0.082,0.104,0.055,0.006,-0.117,-0.111,,0.026,0.088,-0.085
INPP5B (UniProt P32019),-0.027,0.056,0.071,-0.052,0.055,-0.018,0.026,-0.064,-0.039,-0.1,-0.048,-0.013,0.062,-0.053,-0.308 (active),0.122,0.101,0.042,-0.077,-0.04
MAGED1 isoform 2 (UniProt Q9Y5V3),0.024,0.044,-0.311,-0.059,-0.064,,,,,,,0.03,,-0.136,0,,,0.019,,-0.012
ITM2C (UniProt Q9NQX7),-0.078,-0.019,0.013,-0.297,-0.023,0.062,-0.029,,,,-0.069,-0.07,-0.063,-0.186,-0.445 (active),0.036,,-0.368,,0.052
MAP4K4 isoform 3 (UniProt O95819),-0.057,0.058,-0.047,0.021,0,0.034,-0.069,-0.031,-0.012,0,0.043,-1.13 (active),-0.039,-0.023,-0.027,0.024,0.046,0.107,0.073,-0.316 (active)
MED17 (UniProt Q9NVC6),0.017,0.064,-0.077,0.072,-0.083,,0.094,-0.194,-0.047,-0.076,,-0.371 (active),0.12,-0.022,-0.209,0.119,0.124,-0.056,0.182,-0.034
KXD1 (UniProt Q9BQD3),0.069,0.018,0.011,-0.005,0.083,0.024,0.01,0.022,0.036,,0.092,-0.073,-0.053,0.034,-0.181,0.041,,,0.057,0.018
LMBR1 isoform 3 (UniProt Q8WVP7),0.148,-0.016,-0.034,0.071,-0.046,0.081,-0.14,0.037,0.15,-0.013,-0.006,-0.054,-0.02,-0.037,-0.453,-0.004,0.012,,-0.244,-0.013
IL10RB (UniProt Q08334),0.05,-0.089,-0.106,0.053,0,-0.03,,0.037,0.075,0.027,0.079,0.09,,-0.09,0.063,,0.04,-0.055,-0.089,0.029
LMBRD1 (UniProt Q9NUN5),0.075,-0.055,0.211,-0.014,0.226,0.113,-0.051,-0.142,0.033,,0.036,0.026,0.088,-0.059,-0.708 (active),-0.022,,0.088,-0.086,-0.027
IP6K1 (UniProt Q92551),-0.054,0.017,-0.24,0,0.25,-0.025,-0.088,-0.083,0.067,,0.05,-0.154,-0.159,-0.295,-0.667 (active),0.069,,,0.095,0.142
MAP4 isoform 5 (UniProt P27816),0.056,-0.214,0.038,-0.067,-0.031,-0.116,-0.051,,,,0.076,0.142,-0.019,0.052,0.083,0.014,,0.298,,0.152
LEPROT (UniProt O15243),0.06,0.034,0.081,0.088,0.119,,,-0.011,0.001,,,-0.037,,0.142,-0.777 (active),,,,0.092,-0.058
LUM (UniProt P51884),-0.147,-0.043,0.095,0.039,0.063,,-0.057,0.185,0.307,-0.038,,0.078,-0.054,0.263,0.124,0.023,-0.068,-0.151,-0.256,-0.068
